Measured values reported in PubChem BioAssay AID504332 (National Center for Advancing Translational Sciences (NCATS), 2011).
Screen size: about 350,000 compounds; about 31,000 (8.9%) were called active. Roughly 15% stayed inconclusive and do not appear here. Calls come from the whole dose curve; as a rule, active = well fitted inhibition curve with a large enough effect; inconclusive = small, poorly fitted or top-dose-only effect; inactive = no such curve, though single readings can be large or run the other way. The list comes from a sample in which actives are over-represented; it also holds similar structures and randomly drawn compounds. Where a call stands in place of a potency, no number is given.

Target: Histone-lysine N-methyltransferase EHMT2 (Homo sapiens) (UniProt Q96KQ7)
Sequence (Q96KQ7 913-1193 limits assumed): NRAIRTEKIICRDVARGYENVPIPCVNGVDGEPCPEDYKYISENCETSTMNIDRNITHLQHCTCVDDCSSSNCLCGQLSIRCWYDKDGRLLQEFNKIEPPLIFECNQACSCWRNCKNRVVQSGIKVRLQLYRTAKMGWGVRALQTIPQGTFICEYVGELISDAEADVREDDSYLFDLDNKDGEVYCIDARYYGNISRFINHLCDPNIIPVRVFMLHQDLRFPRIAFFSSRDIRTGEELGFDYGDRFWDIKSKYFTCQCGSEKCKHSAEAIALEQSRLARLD
Test: qHTS Assay for Inhibitors of Histone Lysine Methyltransferase G9a; note: nearly all actives have a fitted effect of over 75% in size
Settings: G9a H3K9 monomethylation, AlphaScreen, 2 h; series mostly up to 59 µM
Summary of the method: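 Signal arises when biotinylated H3K9 peptide, once monomethylated, bridges streptavidin donor and antibody-captured acceptor beads. Enzyme at 20 nM was preincubated 15 min with test compounds; peptide 500 nM and SAM 20 uM then reacted for 2 h.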
Potency is the fitted concentration of half-maximal effect.

| Compound | Potency | activity, negative = inhibition |
| --- | --- | --- |
| O=C1CSC2(C(=O)N(Cc3ccccc3)c3ccccc32)N1c1cccc(F)c1 (stereo unspecified) | inactive | – |
| O=S(=O)(c1ccc2nc(NCc3ccccc3Cl)ccc2c1)N1CCCCC1 | 7.94 µM (active) | – |
| CCCN(CCC)S(=O)(=O)c1ccc(C(=O)Nc2sc3c(c2C(=O)OC)CCN(CC)C3)cc1 | inactive | – |
| CCCc1ccc(C(=O)COC(=O)CN2C(=O)NC3(CCCCC3C)C2=O)cc1 (stereo unspecified) | – | -4.43% [at 12.7 µM] (inactive) |
| CCOc1ccccc1NC(=O)Cn1ncc2ccc([N+](=O)[O-])cc21 | inactive | – |
| NS(=O)(=O)c1ccc(NC(=O)COc2ccc(S(=O)(=O)NC3CCCCC3)cc2)cc1 | inactive | – |
| CCN(CC)C(=O)c1nc[nH]c1C(=O)N(C)Cc1ccccc1 | – | -4.89% [at 2.33 µM] (inactive) |
| CC(=O)NS(=O)(=O)c1ccc(NC(=S)NC(=O)C(C)(C)C)cc1 | – | -14.5% [at 0.501 µM] (inactive) |
| Cc1cc(/C=C2/SC(=O)N(CC(=O)OC(C)C)C2=O)c(C)n1C | – | 19.4% [at 12.7 µM] (inactive) |
| Cc1ccc(C)c(NC(CC(=O)c2ccccc2)C(=O)OCC(=O)c2cccs2)c1 (stereo unspecified) | 28.2 µM (active) | – |
| S=c1[nH]ccn1-c1ccc(Cl)cc1 | 3.98 µM (active) | – |
| O=C(Nc1ccc(NC(=O)c2ccc3c(c2)OCO3)cc1)c1cccc(Cl)c1 | – | 0.511% [at 12.7 µM] (inactive) |
| CCCCCCn1c(CN2CCCC(C)C2)nc2c1c(=O)n(C)c(=O)n2C (stereo unspecified) | inactive | – |
| Cc1ccc2oc(C(=O)N3CCN(C)C[C@@H]3C(C)C)c(C)c2c1 | inactive | – |
| Cc1nn(C(C)C(=O)Nc2ccc(C(C)C)cc2)c(=O)c2c1sc1ccccc12 (stereo unspecified) | inactive | – |
| O=C(NNC(=S)NCCCN1CCOCC1)c1ccncc1 | 20 µM (active) | – |
| O=S(=O)(NCCS(=O)(=O)N1CCN(c2ccccc2)CC1)c1ccc(Cl)cc1 | inactive | – |
| COc1cccc(-c2nc(S(=O)(=O)c3ccc(C)cc3)c(NCc3ccccc3)o2)c1 | inactive | – |
| COCCN1C(=O)C(=O)/C(=C(/O)c2ccc(S(=O)(=O)N3CCOCC3)cc2)C1c1ccc(OC)c(OC)c1 (stereo unspecified) | inactive | – |
| CCCCOc1ccc(CSC(=N)N)cc1[N+](=O)[O-] | – | 7.15% [at 12.7 µM] (inactive) |
| CCC(=O)Nc1cccc(-c2nc3cc(C)ccc3o2)c1 | inactive | – |
| CCCCc1cc(=O)oc2cc(C)cc(OCc3nn[nH]n3)c12 | inactive | – |

| Compound | Potency | activity, negative = inhibition |
| --- | --- | --- |
| CC(=O)NC(Cc1ccccc1)C(=O)NC1CCN(c2ncccc2[N+](=O)[O-])CC1 (stereo unspecified) | inactive | – |
| COc1ccc(-c2nc3ccccc3s2)cc1NC(=O)COc1ccccc1C | inactive | – |
| Cc1cccc(OCCSc2nc3ccc(NC(=O)COc4ccccc4C)cc3s2)c1 | inactive | – |
| O=C1COc2ccc(S(=O)(=O)NCCc3ccc(Cl)cc3)cc2N1 | inactive | – |
| COc1cc(C2C(C(=O)c3ccc(C)o3)=C(O)C(=O)N2Cc2cccnc2)ccc1O (stereo unspecified) | inactive | – |
| COCCCN(C(=O)CSCc1ccc(C)cc1)c1c(N)n(Cc2ccccc2)c(=O)[nH]c1=O | inactive | – |
| COc1ccc(C2CC(=O)Nc3cc(C)c(C)cc32)c(OC)c1OC (stereo unspecified) | inactive | – |
| CN(C)c1ccc(NC(=O)CSc2n[nH]c(-c3ccco3)n2)cc1 | 44.7 µM (active) | – |
| C=CCSc1ccc(S(=O)(=O)N2CCN(C)CC2)cn1 | inactive | – |
| Cc1ccc(C(=O)Nc2ccccc2F)cc1S(=O)(=O)N1CCOCC1 | inactive | – |
| COc1cc(-c2n[nH]c(=S)n2Cc2ccccc2)cc(OC)c1OC | 3.55 µM (active) | – |
| O=C(Oc1ccccc1C(=S)N1CCCCC1)c1cc([N+](=O)[O-])cc([N+](=O)[O-])c1 | 3.55 µM (active) | – |
| COc1ccc(/C=C/C(=O)c2cc(Br)ccc(=O)c2O)cc1 | 10 µM (active) | – |
| Nc1ccc(Nc2cc(O)c3ncccc3c2)cc1 | 1.58 µM (active) | – |
| CC(C)(C)c1ccc(C(=O)Nc2ccc3c(c2)CCCN3C(=O)c2cccs2)cc1 | inactive | – |
| N#Cc1nc(/C=C/c2ccc(F)cc2)oc1NCc1ccc(F)cc1 | inactive | – |
| Cc1nc2sc3c(c2c(=O)n1NC(=O)CCl)CCCC3 | – | -21.8% [at 102 µM] (inactive) |
| CSCCC(NC(=O)c1ccco1)C(=O)Nc1cc(C)ccn1 (stereo unspecified) | – | -23.1% [at 102 µM] (inactive) |
| CC(C)C(=O)Nc1ccc(C(=O)NNC(=O)c2cccs2)cc1 | inactive | – |
| COC(=O)C1=C(c2ccccc2)c2ccccc2S(=O)(=O)N1CC(=O)Nc1ccccc1C(F)(F)F | inactive | – |
| CNC(=O)NC(=O)CSc1nnc(-c2ccc(F)cc2)n1CC1CCCO1 (stereo unspecified) | inactive | – |
| CC(C)(C)SCCNC(=O)c1cccc([N+](=O)[O-])c1 | inactive | – |

| Compound | Potency | activity, negative = inhibition |
| --- | --- | --- |
| CC1CN(C(=O)N2CCC(C(=O)NCc3cccs3)CC2)c2ccccc2O1 (stereo unspecified) | inactive | – |
| CC(=O)Nc1nc2ccccc2n1Cc1ccc(C)cc1 | – | 1.65% [at 102 µM] (inactive) |
| O=C(CCN1c2ccccc2Sc2ccccc21)Nc1ccccc1 | 50.1 µM (active) | – |
| COc1cc(CN2CCN(Cc3ccc(C)cc3)CC2)c([N+](=O)[O-])cc1OC | 4.47 µM (active) | – |
| O=C(NCc1ccc2c(c1)OCO2)c1c(O)nc2sccn2c1=O | inactive | – |
| Cc1ccc(N2CCN(/N=C/c3cccs3)CC2)cc1 | inactive | – |
| COCCNC(=O)c1ccc2c(c1)N(Cc1cccc(Cl)c1)C(=O)c1ccccc1S2(=O)=O | inactive | – |
| Cc1cccc(C(=O)N2CCCN(C(=O)c3cccc(C)c3)CC2)c1 | – | -5.03% [at 12.7 µM] (inactive) |
| O=C(Nc1ccc(C(=O)NCc2ccccc2Cl)cc1)C1=CSCCO1 | inactive | – |
| Cc1ccc(CN(C(=O)COc2ccc(Cl)cc2C)C2CCS(=O)(=O)C2)o1 (stereo unspecified) | inactive | – |
| O=C1NN(c2ccccc2)C(=O)/C1=C/c1ccc(-c2cccc(C(=O)O)c2)o1 | 39.8 µM (active) | – |
| CCOC(=O)c1cc2c(=O)n3ccccc3nc2n(CCCOC)c1=NC(=O)C(C)(C)Oc1ccc(Cl)cc1 | inactive | – |
| CNc1ccc([N+](=O)[O-])cc1C(=O)O | inactive | – |
| Cc1cc(OCC(=O)NCC2(N(C)C)CCCCC2)cc(C)c1Cl | inactive | – |
| Cc1ccc(F)cc1NC(=O)CCSc1nc(-c2ccco2)cc(C(F)(F)F)n1 | inactive | – |
| C/C(=N\NC(=O)Cc1ccccc1[N+](=O)[O-])c1cccnc1 | inactive | – |
| COc1ccccc1C(=O)Nc1c(C(=O)Nc2ccc(C)cc2)oc2ccccc12 | inactive | – |
| O=C(Nc1cc2ccccc2oc1=O)C1CCCCC1 | inactive | – |
| C/C=C/c1ccc(OCC(O)CN2CCCCCCC2)c(OC)c1 (stereo unspecified) | 20 µM (active) | – |
| c1cncc(-c2nc(N3CCNCC3)c3ccccc3n2)c1 | – | 8.14% [at 0.501 µM] (inactive) |
| COc1ccc(/C(O)=C2/C(=O)C(=O)N(c3nc(C)c(C)s3)C2c2ccco2)cc1 (stereo unspecified) | 44.7 µM (active) | – |
| Cc1c(NS(=O)(=O)c2cc(C(=O)NCCc3ccc(F)cc3)cc(Cl)c2Cl)c(=O)n(-c2ccccc2)n1C | inactive | – |

| Compound | Potency | activity, negative = inhibition |
| --- | --- | --- |
| COC(=O)Cn1cc(/C=C/[N+](=O)[O-])c2ccccc21 | 39.8 µM (active) | – |
| Cc1ccc(-c2cc(C(=O)Oc3ccccc3Cl)no2)cc1C | inactive | – |
| C/C(=N\NC(=O)c1cccnc1)c1ccc(-c2ccccc2)cc1 | – | 3.29% [at 102 µM] (inactive) |
| COc1ccccc1C(=O)Nc1c(C(=O)N(C)Cc2ccccc2)sc2nc(C)c(Cl)c(C)c12 | inactive | – |
| C[C@@H](NC(=O)c1nc[nH]c1C(=O)N1CCN(C(=O)OC(C)(C)C)CC1)c1ccccc1 | – | 4.62% [at 2.33 µM] (inactive) |
| COc1ccc(N2CCN(c3ccc([N+](=O)[O-])nc3)CC2)cc1 | inactive | – |
| Cn1cccc1C(=O)N1CCc2ccccc2C1 | 2 µM (active) | – |
| CC(=O)c1ccc(Oc2cc(C)nc(-n3nc(C)cc3C)n2)cc1 | inactive | – |
| O=C(CSc1nc2ccccc2c(=O)n1-c1ccc(F)cc1)NC1CC1 | – | 7.18% [at 0.501 µM] (inactive) |
| CCOc1ccc(CCNC(=O)c2cc3c(=O)n(C)c4ccccc4c3n2C)cc1 | inactive | – |
| CN(NS(=O)(=O)c1cccs1)c1ncc(C(F)(F)F)cc1Cl | inactive | – |
| CCN(CC)CCOCCOc1ccc(Cl)c2ccccc12 | inactive | – |
| O=C(CCc1cn(Cc2ccc(F)cc2)c2ccccc12)NC1CCCCC1 | inactive | – |
| O=S(=O)(NC1CCCCC1N1CCN(c2ccccc2F)CC1)c1ccccc1 (stereo unspecified) | inactive | – |
| CCc1nn(CC(=O)NCC(C)c2ccccc2)c(=O)c2cc3occc3n12 (stereo unspecified) | inactive | – |
| O=C(O)c1ccccc1-c1ccccc1C(=O)Nc1nccs1 | inactive | – |
| Cc1cc2ccccc2n2c(SCC(=O)N3CCN(C(=O)c4ccco4)CC3)nnc12 | – | -25.7% [at 102 µM] (inactive) |
| CC(=O)N1CCCc2ccc(NS(=O)(=O)c3ccc(F)cc3F)cc21 | – | -4.23% [at 12.7 µM] (inactive) |
| COc1ccc(CNC(=O)CSCc2nc(-c3ccccc3F)oc2C)cc1 | inactive | – |
| COc1cccc(/C=N/NC(=O)c2[nH]nc3c2CCc2ccccc2-3)c1O | 50.1 µM (active) | – |
